Assay outcomes (PubChem BioAssay)
This is a sample that favours compounds with a hit; in the whole collection about 4% have one here.
PAX8 inh HTS: lowers PAX8-driven luciferase in RMG-I cells. RMG-I TPO-luciferase reporter, SteadyGlo, 24 h. inhibition, % at 12.6 µM. 360,000 tested, 1.2% active;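 active means mean replicate inhibition at least 60% with every replicate also reaching 60%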;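 further: luciferase light reporting Pax8 driven TPO promoter activity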
MITF TRPM1 inh: inhibitors of MITF-driven TRPM1 promoter in melanoma cells; SK-MEL-5 TRPM1 promoter luciferase, 24 h; 330,000 tested, 0.83% active; inhibition, % at 12.5 µM;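 active means mean inhibition across replicates of 60% or more, whatever share of single replicates reaches that level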
MITF TRPM1 HTS: MITF TRPM1 promoter activation in melanoma cells. SK-MEL-5 TRPM1-promoter luciferase, 24 h; % of positive control, neutral wells = 0. activation, % at 12.5 µM. 300,000 tested, 0.75% active. AID 588334;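 active means mean activation of at least 80% with every replicate also reaching 80%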
EWS-Fli inh: inhibitors of EWS/Fli oncoprotein transcriptional activity. 350,000 tested, 0.67% active. AID 651661. A673 NR0B1-luciferase reporter, viability-normalised. inhibition, % at 12.6 µM;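 active means mean inhibition of at least 50% after viability correction, with every replicate also passing that limit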;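 further: firefly luciferase signal divided by Alamar Blue viability fluorescence both relative to DMSO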
esBAF inh: SWI/SNF esBAF complex inhibition; reporter increase, % at 12.5 µM; 350,000 tested, 2% active; mouse ES cells, Bmi1-luciferase knock-in reporter, 24 h; 100% = twice the neutral-well signal; in the data active means activation above about 40%;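 further: a rise in the Bmi1 reporter signal indicates esBAF inhibition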
Wnt act: activators of Wnt/beta-catenin signaling; Wnt/beta-catenin reporter cell assay, activator, plate reader; activation, % at 9.35 µM; 300,000 tested, 1.2% active; AID 743398; in the data active means activation above about 30%, passing the limit was not always enough
DNA binding: binds DNA displacing acridine orange | 640 tested, 2% active | AC35, µM (titrated, usually from 68 µM) | salmon sperm DNA acridine orange fluorescence polarization | shares compounds with EWS-Fli inh;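 active means fitted curve reaches a 35% signal fall AC35 below twice the sample's top valid tested dose, actives reach about 48 µM in these data; inactive means the rest, including activity in the rising direction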;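 further: lower polarization ratio signals compound binding to DNA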
Numbers stand for hits; n = inactive; u = inconclusive; x = no result given.

SMILES	PAX8 inh HTS	MITF TRPM1 inh	MITF TRPM1 HTS	EWS-Fli inh	esBAF inh	Wnt act	DNA binding
Cc1nc2ncccn2c1-c1csc(Nc2ccc(O)cc2)n1	n	n	n	58	x	x	n
Cc1[nH][nH]c(=O)c1C(c1c(C)[nH][nH]c1=O)c1cn(Cc2ccc(Cl)c(Cl)c2)c2ccccc12	n	n	n	53	x	n	n
COc1ccccc1NS(=O)(=O)c1cc(NC(=O)c2cc3ccccc3oc2=O)ccc1C	n	n	n	82.4	x	x	n
O=C(C[C@@H]1CC[C@H]2[C@@H](COC[C@H](O)CN2CCC(F)(F)F)O1)NCc1ccc(Oc2ccccc2)cc1	n	x	x	n	n	x	x
Nc1ccn([C@@H]2O[C@H](CO)[C@@H](O)C2O)c(=O)n1 (stereo partly drawn)	n	n	n	50.5	n	n	n
COc1ccccc1/C=C1\SC(=S)N(CCC(=O)Nc2cc(C)on2)C1=O	n	n	n	52.1	n	n	n
C[C@@H]1CCCCO[C@@H](CN(C)Cc2ccc(C(=O)Nc3ccccc3N)cc2)[C@@H](C)CN([C@H](C)CO)C(=O)c2cc(NC(=O)Nc3ccc4c(c3)OCO4)ccc2O1	n	x	x	n	n	x	x
CCOc1ccc(-c2noc(CCC(=O)O)n2)cc1	n	68	n	54	n	n	n
C[C@@H]1CN([C@H](C)CO)C(=O)c2cc(NC(=O)Nc3ccccc3)ccc2O[C@@H]1CN(C)Cc1ccc(C(=O)Nc2ccccc2N)cc1	n	x	x	55.2	n	x	n
O=C(O)CCc1nc(-c2ccccc2)no1	n	n	x	x	n	n	x
COC(=O)C[C@@H]1CC[C@H]2[C@H](COc3ccc(NC(=O)Nc4cc(C)cc(C)c4)cc3C(=O)N2C)O1	n	x	x	64.3	n	x	n
COC(=O)C[C@H]1CC[C@@H]2[C@H](COc3ccc(NC(=O)Nc4cccc(Cl)c4)cc3C(=O)N2C)O1	n	x	x	60.2	n	x	n
CC(=O)c1sc(Nc2nc3cc4c(cc3s2)OCO4)nc1C	n	n	n	n	x	u	x
CC(=O)Nc1cccc(NC(=O)COc2ccccc2C)c1	n	n	x	n	n	n	x
C[C@@H]1CN([C@@H](C)CO)C(=O)Cc2cc(NC(=O)C3CCCCC3)ccc2O[C@H]1CN(C)Cc1ccc(C(=O)Nc2ccccc2N)cc1	x	x	x	52.4	n	x	n
O=C(c1ccc(F)cc1)N1CC(=O)N2[C@@H](CO)[C@H](c3ccc(-c4ccccc4)cc3)[C@@H]2C1	n	x	x	n	x	x	x
C[C@@H]1CN([C@H](C)CO)S(=O)(=O)c2ccc(C#Cc3ccncc3)cc2O[C@@H]1CN(C)C(=O)Nc1ccc2c(c1)OCO2	69.6	x	x	65.4	n	x	n
COc1cc(/C=N\Nc2nc(-c3ccc(C)cc3)c(NC(C)=O)s2)ccc1O	n	n	n	54	x	n	n
Cc1csc(NC(=O)CCc2c(C)nc3cc(-c4ccc(Cl)cc4)nn3c2C)n1	n	n	n	56.2	n	n	n
COc1cccc(/C=C2\SC(=S)N(CCCC(=O)NC3=NCCS3)C2=O)c1	x	n	n	x	n	n	x
CC(C)Cc1cc(C(=O)NCc2cccnc2)no1	n	x	x	n	n	n	x
Cc1ccc(S(=O)(=O)N(C)C[C@H]2OCCCC[C@H](C)Oc3ccc(NC(=O)Nc4ccc5c(c4)OCO5)cc3C(=O)N([C@@H](C)CO)C[C@H]2C)cc1	n	x	x	n	n	x	x
CC(NC(=O)c1ccc(F)cc1)C(c1cccs1)N1CCN(C)CC1 (stereo not drawn)	x	n	n	x	x	n	x
COc1ccc(C(C)(O)c2nc(-c3cccc(F)c3)cs2)cc1 (stereo not drawn)	n	x	x	52.6	n	n	n
C[C@@H]1CN([C@@H](C)CO)S(=O)(=O)c2ccc(C#Cc3ccncc3)cc2O[C@H]1CN(C)C(=O)C1CCOCC1	n	x	x	70.0	n	x	n
SMILES	PAX8 inh HTS	MITF TRPM1 inh	MITF TRPM1 HTS	EWS-Fli inh	esBAF inh	Wnt act	DNA binding
CCN(Cc1ccccc1)c1ccc(/C=N/N=C(N)N)cc1	x	64	n	57	x	n	n
C[C@H](CO)N1C[C@H](C)[C@H](CN(C)Cc2ccccc2)Oc2ccc(NC(=O)CCCCCC(=O)Nc3ccccc3N)cc2CC1=O	n	x	x	56	n	x	n
COc1ccccc1OCC(=O)Nc1ccc2c(c1)OCO2	n	n	n	n	n	n	x
C[C@H](CO)N1C[C@H](C)[C@H](CN(C)Cc2ccc(C(=O)Nc3ccccc3N)cc2)OCCCC[C@H](C)Oc2ccc(N(C)C)cc2C1=O	n	x	x	n	x	x	x
NNC(=O)c1ccc(COc2ccc3ccccc3c2)o1	n	n	n	n	x	u	x
Cc1[nH]c(=S)sc1Cc1ccc(Cl)c(Cl)c1	n	x	x	78.9	x	n	n
O=C(N[C@H]1CC[C@H](CCNC(=O)c2ccccc2F)O[C@H]1CO)c1ccc2c(c1)OCO2	n	x	x	n	n	x	x
